Assay outcomes as filed in PubChem BioAssay.
In the library only some 3.7% were active in any assay of this set; here they are far more common.
tim23-1 inh = growth inhibitors of tim23-1 mutant yeast | S. cerevisiae tim23-1 growth, BacTiter-Glo luminescence, 24 h | inhibition, % at 20 µM | hit rate 1.3% among 330,000;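 active means growth inhibition of the mutant yeast at or above 50%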;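 further: temperature-sensitive mutant grown at 25 °C; plate controls were DMSO-treated mutant yeast for no effect and medium wells lacking yeast for full effect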
TIM10 inh = TIM10 yeast growth inhibition. S. cerevisiae TIM10 strain growth, BacTiter-Glo luminescence, 24 h. inhibition, % at 10 µM. hit rate 1.4% among 330,000;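 active means inhibition of 40% or more at the single tested concentration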;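 further: wild-type TIM10 isogenic control strain grown at permissive 25 °C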
tim10-1 inh = inhibits growth of tim10-1 mutant yeast; S. cerevisiae tim10-1 ts strain growth, BacTiter-Glo, 24 h; AID 463190; hit rate 2.2% among 330,000; inhibition, % at 20 µM;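 active means inhibition of at least 40%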;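 further: mutant grown at 25 °C; 0% = DMSO wells with yeast and 100% = wells holding no yeast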
PfHsp90 yeast 2 = growth inhibition of yeast expressing Plasmodium Hsp90; S. cerevisiae expressing PfHsp90, BacTiter-Glo ATP, 48 h; yeast lacking PDR1 and PDR3 efflux regulators; inhibition, % at 9.4 µM; hit rate 0.32% among 310,000; AID 504621;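 active means every replicate shows inhibition above about 80%, whatever the replicate mean, limit read from the data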;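 further: 0% = DMSO neutral controls and 100% = 20 µM radicicol positive controls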
Rce1 inhib = inhibitors of yeast Ras-converting enzyme. yeast membranes, quenched prenylated peptide cleavage fluorescence. calls only. hit rate 0.27% among 290,000. AID 2563;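 active means fall in fluorescence gain of 50% or more versus controls, with final raw signal at or below 3038400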;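 further: plate controls were neutral control wells for no effect and wells lacking membranes for full effect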
Target sequence (Q03530 whole entry, looked up): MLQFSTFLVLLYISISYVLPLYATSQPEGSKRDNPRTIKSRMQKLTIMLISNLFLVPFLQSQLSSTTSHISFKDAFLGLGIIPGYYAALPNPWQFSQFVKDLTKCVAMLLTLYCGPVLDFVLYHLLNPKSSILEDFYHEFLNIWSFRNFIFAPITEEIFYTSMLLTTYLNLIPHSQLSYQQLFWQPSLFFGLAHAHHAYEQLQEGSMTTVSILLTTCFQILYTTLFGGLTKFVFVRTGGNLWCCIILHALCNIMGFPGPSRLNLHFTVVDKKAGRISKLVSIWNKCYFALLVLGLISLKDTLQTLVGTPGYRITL
tim23-1 conf = confirmation of tim23-1 mutant yeast growth inhibitors; shares compounds with tim23-1 inh; S. cerevisiae tim23-1 growth, BacTiter-Glo luminescence, 24 h; inhibition, % at 20 µM; hit rate 83% among 4,400;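 active means inhibition above about 39% in either of two replicate wells at 20 µM, limit read from the data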;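 further: temperature-sensitive tim23-1 mutant grown at 25 °C; 0% = DMSO wells with yeast and 100% = medium wells without yeast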
Starred values were filed as active, the others as inactive; i = inactive; / = not tested or not shown; + = active, no number.

SMILES	tim23-1 inh	TIM10 inh	tim10-1 inh	PfHsp90 yeast 2	Rce1 inhib	tim23-1 conf
C[C@@]12C(=O)Nc3ccc(Cl)cc3C(=O)N1[C@H]1c3ccccc3OC[C@@H]1[C@@H]2c1ccccc1	61*	0	23	107*	/	57*
Cc1ccc(C(=O)ON=C2CCN(S(=O)(=O)c3ccccc3)CC2)cc1	/	/	/	64	i	/
COC(=O)c1[nH]c2cc(OC)ccc2c1NC(=O)CCN1CCCC(C)(C)C1	74*	-12	-1	15	i	11
CCOC(=O)c1sc2nc(CSc3ccccc3)nc(NCCN(C)C)c2c1C	12	10	19	/	i	/
COC(=O)C1=C(C(=O)OC)C(c2cc(Cl)ccc2O)c2sc(=O)[nH]c2S1 (stereo not given)	62*	33	34	-21	i	58*
CCSc1n[nH]c2nc3c(c(=O)n12)C1(CCCC1)Cc1ccccc1-3	41	34	33	-11	i	/
O=C(CCl)c1ccc(Cc2ncc(C(F)(F)F)cc2Cl)s1	52*	21	29	/	i	-92
Cc1ccc(-c2ccc(/C=C3\C(=O)ON=C3c3ccccc3)o2)c([N+](=O)[O-])c1	70*	33	7	49	i	67*
Oc1ccccc1-c1cc(-c2ccc(F)cc2)n[nH]1	68*	25	39	7	i	61*
O=C(c1ccc2ccccc2n1)N1CCN(S(=O)(=O)c2ccc(Cl)cc2)CC1	50*	22	27	/	/	36
C/C(=N\NC(=O)c1cccc(S(=O)(=O)N2CCOCC2)c1)c1ccc(O)cc1	8	8	-9	/	/	/
COc1cc(/C=C2\OC(=O)c3c(OC)cccc32)ccc1O	53*	28	35	43	i	48*
O=C1c2ccccc2C(=O)c2c1ccc1c(=O)n(-c3ccccc3)[nH]c21	4	15	23	1	i	/
Cc1ccc(C(=O)Nc2ccc3ncccc3c2)cc1	11	-2	-14	31	i	/
S=C(NCc1ccccn1)Nc1ccc(Cl)c(Cl)c1	56*	27	33	/	i	46*
CCOC(=O)C1=CC[C@]2(C)c3c(c4ccccc4n3C)C(=O)C1N2C	9	6	-7	6	/	/
Cc1cccc(NC(=O)/C(C#N)=C\c2ccc(C(=O)O)cc2)c1	0	2	0	1	i	/
O=C(c1cccc([N+](=O)[O-])c1)N1CCN(S(=O)(=O)/C=C/c2ccccc2)CC1	2	0	-5	9	/	/
COc1ccccc1C(c1c(N)n(C)c(=O)n(C)c1=O)C(C)[N+](=O)[O-] (stereo not given)	10	-6	5	/	i	/
N/C(=N\OC(=O)Cc1ccccc1)c1cccc(Br)c1	23	-1	9	-22	i	/
NNC(=O)c1oc2nc(-c3ccccc3)cc(-c3ccccc3)c2c1N	59*	23	39	12	i	-19
CCOC(=O)C1CCN(S(=O)(=O)c2cccc3nonc23)CC1	14	7	11	-13	i	/
C=CCNC(=O)NC(=O)CSc1nc2cc([N+](=O)[O-])ccc2n1-c1cccc(C(F)(F)F)c1	0	6	14	12	i	/
O=C(CN1CCc2ccccc2C1)NC1CCCC1	0	4	4	0	i	/
O=C(CN1C(=O)NC2NC(=O)NC21)N/N=C/c1ccc(F)cc1 (stereo not given)	-2	10	-11	11	i	/
SMILES	tim23-1 inh	TIM10 inh	tim10-1 inh	PfHsp90 yeast 2	Rce1 inhib	tim23-1 conf
CN(C)c1ccc(/C=C/C(=O)c2c(O)c3ccccc3oc2=O)cc1	19	13	-2	15	i	/
Cc1ccc(C(=O)N2C(=O)C(c3ccccc3)Oc3ccccc32)cc1 (stereo not given)	69*	33	38	-42	i	53*
COc1cc(OC)cc(C(=O)Nc2nnc(NC(=S)Nc3ccccc3)s2)c1	9	20	18	7	i	/
CN1/C(=C/C(=O)C2CC2)C(C)(C)c2ccccc21	10	-21	-2	4	i	/
Cc1ccc(-c2c3c(nc4sc(C(N)=O)c(N)c24)CCCC3)o1	50*	2	36	7	i	48*
Cc1coc(C)c1C(=O)Nc1ccc2ccccc2c1	5	2	8	4	i	/
CCOC(=O)c1c(NS(C)(=O)=O)sc2c1CCC(C)C2 (stereo not given)	57*	3	39	-18	i	40*
Cc1ccc(-c2csc3ncnc(N4CCN(C(=O)c5ccco5)CC4)c23)cc1	51*	31	29	12	/	42*
Cc1[nH]n(-c2ccccc2)c(=O)c1/C=C1\C=NN=C1c1ccccc1	62*	22	26	3	i	55*
CC(=O)Oc1ccc(/C=N/NC(=O)CCSc2ccccc2)cc1	18	19	15	16	i	/
CCN(CC)CCCNC(=O)c1cc2c(Cl)nc3ccccc3c2s1	6	-2	20	6	i	/
CCN1CCN(c2ncnc3sc4c(c23)CCC(C)C4)CC1 (stereo not given)	9	-11	16	5	i	/
CC[C@]12c3[nH]c4cc(CCC(=O)N(C)C)ccc4c3CCN1C(=O)[C@@H](CC(=O)NCCCn1ccnc1)C[C@@H]2C(=O)N1CCN(C(=O)c2ccco2)CC1	17	-19	8	11	/	/
CC1CCCCN1C(=O)Nc1cccc(Cl)c1 (stereo not given)	51*	17	16	/	i	48*
COc1ccc(C(=O)N2CCc3ccc(NC(=O)c4ccccn4)cc3C2)cc1F	52*	2	37	10	i	40*
CCOc1cc2c3c(c1)C(C)CC(C)(C)N3C(=O)C2=O (stereo not given)	50*	30	27	-7	i	55*
O=C1OC(/C=C/c2ccc(Cl)cc2)=NC/1=C/c1ccco1	60*	24	34	18	i	42*
CC1(C)CC(=O)C(N=Nc2cccnc2)=C(O)C1	52*	5	8	17	i	23
CC(=O)[C@H]1[C@@H]2C(=O)N(c3cccc(Cl)c3)C(=O)[C@@H]2[C@H]2c3ccccc3C=CN21	30	13	22	25	i	/
CC(=O)Nc1nnc(SCC(=O)N2CCc3ccccc32)s1	10	-12	-2	-10	i	/
CC(C)(C)NS(=O)(=O)c1ccc(NC(=S)NC(=O)C2CCC2)cc1	24	13	23	20	/	/
CCN(CC)c1ccc(C(=O)N/N=C/c2ccccc2OC(F)F)cc1	56*	22	27	-5	i	66*
NC(N)=N/N=C/c1ccc(OCc2ccccc2Cl)cc1	59*	-10	-7	28	i	44*
Cc1nc2ccccc2c(=O)n1/N=C/c1cc(Br)ccc1O	69*	-1	35	-9	i	76*
Cc1ccc(OCC(=O)OCC(=O)N2c3ccccc3CC2C)cc1C (stereo not given)	15	-2	-23	-14	/	/
C/C(=N\N(c1ccccc1)c1ccccc1)c1ccc(O)cc1	54*	20	-6	17	i	44*
O=C1C(=O)N(C/C=C/c2ccccc2)c2ccccc21	76*	15	23	11	+	-19
COc1ccc(S(=O)(=O)Nc2ccc(-n3cccc3)cc2)cc1	55*	21	37	-10	i	50*
